Inconclusive results are not listed. Calls of active or inactive are those of the source. Unless noted, calls come from the whole dose curve; as a rule, active = well fitted curve in the direction sought with a large enough effect; inconclusive = small, poorly fitted or top-dose-only effect, or another doubt; inactive = no such curve, though single readings can be large; an effect the other way counts as inactive or inconclusive.
Columns and labels:
[1] = qHTS to identify inhibitors of the type 1 interferon - major histocompatibility complex class I in skeletal muscle: primary screen against the NCATS LOPAC collection (AID 1347405)
How it was run: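 HLA-B HiBiT myoblasts, IFN-b 4 ng/ml, dexamethasone-free medium; compounds 7-pt 1:4.3 titration, top 46 uM final; 24 h at 37 C; Nano-Glo HiBiT lytic reagent, 10 min RT, luminescence.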

[2] = qHTS to identify inhibitors of the type 1 interferon - major histocompatibility complex class I in skeletal muscle: primary screen against the NCATS Pharmaceutical Collection (AID 1347407)
How it was run: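 Immortalized human myoblasts (C25cl48) with HiBiT knocked into endogenous HLA-B*08:01 were stimulated with 4 ng/ml IFN-beta and treated with compounds (8-point, 1:5, top 46 uM final) for 24 h at 37 C; HiBiT lytic luminescence read.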

[3] = qHTS for inhibitors of adenylyl cyclases using a fission yeast platform: a pilot screen against the NCATS LOPAC library (AID 1347410)
How it was run: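 S. pombe CHP2027 (AC9-GNAS-PDE4D2) carrying a PKA-repressed fbp1-GFP reporter was exposed to LOPAC compounds (final up to 57 µM) for 18 h at 30C in the dark, in EMM with histidine, lysine and uracil; GFP gain-of-signal read by laser scanning cytometry.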

[4] = target: Protein phosphatase 1D (Homo sapiens) (UniProt O15297); experiment: RapidFire Mass Spectrometry qHTS Assay for Modulators of WT P53-Induced Phosphatase 1 (WIP1) (AID 1347424)
Chain of Protein phosphatase 1D (Homo sapiens) (O15297 whole entry, looked up): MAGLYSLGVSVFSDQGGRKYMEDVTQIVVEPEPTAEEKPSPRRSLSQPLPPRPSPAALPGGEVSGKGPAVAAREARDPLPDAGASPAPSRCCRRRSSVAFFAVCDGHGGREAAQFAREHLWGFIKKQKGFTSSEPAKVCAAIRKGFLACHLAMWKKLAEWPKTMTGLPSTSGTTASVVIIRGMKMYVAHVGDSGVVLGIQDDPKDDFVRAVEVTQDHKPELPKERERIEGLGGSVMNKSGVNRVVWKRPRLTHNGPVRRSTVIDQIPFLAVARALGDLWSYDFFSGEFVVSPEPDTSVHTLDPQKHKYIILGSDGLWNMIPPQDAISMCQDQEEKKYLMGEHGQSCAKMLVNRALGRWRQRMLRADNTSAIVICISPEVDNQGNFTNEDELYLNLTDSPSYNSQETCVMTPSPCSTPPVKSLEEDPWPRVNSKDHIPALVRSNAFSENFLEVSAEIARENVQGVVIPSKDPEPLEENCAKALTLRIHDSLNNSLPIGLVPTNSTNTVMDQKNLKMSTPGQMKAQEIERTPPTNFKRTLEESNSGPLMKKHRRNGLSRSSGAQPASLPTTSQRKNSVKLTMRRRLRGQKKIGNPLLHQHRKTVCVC
How it was run: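 Mass-spectrometric measurement of dephosphorylated peptide after a 5 min room-temperature reaction of 10 nM WIP1 with 2 uM phosphopeptide, following 1 h compound preincubation in 30 mM MgCl2 buffer.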

[5] = Validation qHTS assay for inhibitors of Activation Induced Cytidine Deaminase (AID): UDG Counterscreen signal (AID 1347427)
How it was run: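 Fluorescence at 560 nm excitation, 665 nm emission reports UDG signal after 250 mM NaOH (2x) addition and 30 min. Enzymes (AID 1 uM, UDG 2 U/mL, at 4/3x) preincubated 10 min with compound, then 4 h with 4x 250 nM DJC20/DJC23 substrate at room temperature.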

[6] = target: Single-stranded DNA cytosine deaminase (Homo sapiens) (UniProt Q9GZX7); experiment: Validation qHTS assay for inhibitors of Activation Induced Cytidine Deaminase (AID): AID signal (AID 1347429)
Chain of Single-stranded DNA cytosine deaminase (Homo sapiens) (Q9GZX7 whole entry, looked up): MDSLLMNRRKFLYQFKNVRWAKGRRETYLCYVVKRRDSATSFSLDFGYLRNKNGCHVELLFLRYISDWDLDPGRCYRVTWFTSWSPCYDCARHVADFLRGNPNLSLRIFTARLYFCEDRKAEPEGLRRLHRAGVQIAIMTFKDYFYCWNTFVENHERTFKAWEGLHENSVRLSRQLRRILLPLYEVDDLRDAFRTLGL
How it was run: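 AID+UDG coupled FRET deamination; cpds up to 114 uM final; DJC20/DJC23 substrate, 4 hr RT; NaOH stop, 30 min RT; read Ex 540/Em 590.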

[7] = target: Protein phosphatase 1D (Homo sapiens) (UniProt O15297); experiment: Rhodamine-PBP qHTS Assay for Modulators of WT P53-Induced Phosphatase 1 (WIP1) (AID 1347425)
How it was run: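 The read-out is the change in Rhodamine-PBP fluorescence (f1 - f0, ex 525/em 598 nm) as Pi is released, read each minute for 11 min. Final reaction: 5 nM WIP1, 10 uM phosphopeptide VEPPL-pS-QETFS, 10 uM Rh-PBP, 50 mM Tris-HCl pH 7.5, 30 mM MgCl2. Compound was preincubated with enzyme for 1 hour at room temperature.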

[8] = Inflammasome Signaling qHTS Counterscreen: IL-1-beta AlphaLISA counterscreen against the NCATS CANVASS Library (AID 1347381)
How it was run: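 Here, no cellular stimulation occurs; compounds in an 11-point series meet 4 pg purified IL-1-beta directly. Bead-based AlphaLISA detection follows (1 h acceptor/antibody, then 30 min donor, dark, room temperature), with excitation at 680 nm.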

[9] = Cytotoxicity qHTS for assessment of Hepg2 cells membrane integrity screened against the NCATS CANVASS Library (AID 1347387)
How it was run: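 LDH release read by fluorescence (560 nm ex/590 nm em) after CytoTox-ONE addition and 10 min RT; signal tracks lysed cells. HepG2, 2000 cells/well, plated overnight; compound 5 hr, 37C, 5% CO2, final 0.59 nM - 46 uM, 11 points.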

[10] = qHTS for Activators of p53 Stress Response Pathway screened against the NCATS CANVASS Library (AID 1347388)
How it was run: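 p53RE-bla HCT-116 cells (4000/well) were plated 5 h at 37C, exposed to compounds for 16 h at 37C over an 11-point concentration series, then loaded with CCF4 for 2 h at room temperature; 460/530 nm emission ratio read.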

[11] = qHTS assay for small molecule disruptors of mitochondrial membrane potential screened against the NCATS CANVASS Library (AID 1347389)
How it was run: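 Red/green fluorescence ratio read-out: J-aggregates ex 540/em 590 nm, monomers ex 490/em 535 nm. HepG2, 1 hr compound treatment, then 30 min Mito-MPS dye at 37C. 11-pt qHTS concentration series.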

[12] = qHTS for activators of Nrf2/ARE signaling pathway screened against the NCATS CANVASS Library (AID 1347391)
How it was run: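 HepG2 ARE-bla; cpd 11-pt qHTS, 16 h 37C/5% CO2; CCF4 substrate 2 h RT; read ex 405 / em 460 + 530 nm. Viability by CellTiter-Glo luminescence, 30 min RT.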

[13] = qHTS for activators of dead-cell proteases activity screened against the NCATS CANVASS Library (AID 1347392)
How it was run: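 Cytotoxicity in HepG2 cells was assessed by released protease cleaving AAF-aminoluciferin, with luminescence as signal. Exposure lasted 5 h at 37C across an 11-point series.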

[14] = qHTS for inhibitors of ER calcium dysfunction: SERCaMP assay screened against the NCATS CANVASS Library (AID 1347393)
How it was run: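 qHTS in SH-SY5Y reporter cells: 16 h compound pretreatment, 4 h thapsigargin, then secreted Gaussia luciferase measured by luminescence.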

[15] = Vero-766 cells viability qHTS against the NCATS CANVASS Library: Counterscreen for Zika virus inhibition assay (AID 1347394)
How it was run: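 Uninfected Vero 766 (African green monkey) cells, 1000/well, attached overnight, then exposed 72 h at 37C to compounds (11-point qHTS). Viability read by CellTiter-Glo luminescence; media-only wells served as 100% inhibition.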

[16] = qHTS for inhibitors of Wild type Zika virus screened against the NCATS CANVASS Library (AID 1347396)
How it was run: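 Luminescent CellTiter Glo read-out of virus-induced cytotoxicity, 72 h post-infection, in Vero 766 cells. Compounds were tested at 11 concentrations; uninfected, vehicle-treated wells defined 100% inhibition.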

[17] = Viability qHTS for inhibitors of the SERCaMP assay screened against the NCATS CANVASS Library (AID 1347400)
How it was run: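 CellTiter-Glo luminescence readout after 48 h compound exposure (11-pnt qHTS series) of SH-SY5Y-GLuc SERCaMP MJH297 cells seeded at 1000 cells/well; bortezomib positive control.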

[18] = Redox Reaction Profiling qHTS: Assay Interference Panel against the NCATS CANVASS Library (AID 1347401)
How it was run: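 Quantitative HTS over an 11-point series was run in HEPES pH 7.3 with 50 mM NaCl, 200 uM DTT and 5 uM resazurin. Initial and 15-min resorufin fluorescence readings were taken.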

[19] = qHTS for inhibitors of Rabies Virus screened against the NCATS CANVASS Library (AID 1347402; calls by dose curve)
[20] = qHTS to identify inhibitors of the type 1 interferon - major histocompatibility complex class I in skeletal muscle: primary screen against the NCATS Mechanism Interrogation Plate v5.0 (MIPE) Libary (AID 1347411)
How it was run: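 HLA-B HiBit myoblasts, dexamethasone-free medium + 4 ng/ml IFN-b, 24 h compound, 11-pt 1:3 from 46 uM final. Readout: Nano-Glo HiBiT lytic luminescence after 10 min lysis, RT.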

O=C1NCN(c2ccccc2)C12CCN(CC1COc3ccccc3O1)CC2 (stereo not given)
inactive: Potency [1] | Potency [2] | outcome [3] | Potency [4] | outcome [5] | outcome [6]

CCC1(C2=NCCN2)Cc2ccccc2O1 (stereo not given)
inactive: Potency [1] | Potency [2] | outcome [3] | Potency [4] | outcome [5] | outcome [6]

CC[C@@H](CO)NC(=O)[C@@H]1C=C2c3cccc4c3c(cn4C)C[C@H]2N(C)C1
inactive: Potency [1] | outcome [3] | Potency [4] | outcome [7] | outcome [5] | outcome [6]

CN(C)CCc1ccc(O)cc1
inactive: Potency [2]

NCC(O)c1ccc(O)cc1 (stereo not given)
inactive: outcome [8] | outcome [9] | outcome [10] | outcome [11] | outcome [12] | outcome [13] | outcome [14] | outcome [15] | outcome [16] | outcome [17] | outcome [18] | outcome [19] | Potency [1] | outcome [3] | Potency [4] | outcome [7] | outcome [5] | outcome [6]

NN=C(N)N
inactive: Potency [1] | outcome [3] | Potency [20] | Potency [4] | outcome [5] | outcome [6]

COc1ccccc1N1CCNCC1
inactive: Potency [1] | Potency [2] | outcome [3] | Potency [4] | outcome [5] | outcome [6]

CC(C)=CCOc1c2occc2cc2ccc(=O)oc12
inactive: Potency [1] | outcome [3] | Potency [4] | outcome [7] | outcome [5] | outcome [6]

CC(CCc1ccccc1)NC(C)C(O)c1ccc(O)cc1 (stereo not given)
inactive: Potency [1] | Potency [2] | outcome [3] | outcome [7] | outcome [5] | outcome [6]

NCC(CC(=O)O)c1ccc(Cl)cc1 (stereo not given)
inactive: Potency [1] | outcome [3] | activity change, negative = inhibition [4] -7.37% [at 0.505 µM] | activity change, negative = inhibition [7] 1.39% [at 0.575 µM] | outcome [5] | outcome [6]

CCCN1CCC[C@@H]2Cc3[nH]ncc3C[C@H]21
inactive: Potency [1] | outcome [3] | Potency [4] | outcome [5] | outcome [6]

CC(=O)[C@H]1CC[C@H]2[C@@H]3CC[C@H]4C[C@H](O)CC[C@]4(C)[C@H]3C(=O)C[C@]12C
inactive: Potency [1] | Potency [2] | outcome [3] | Potency [4] | outcome [7] | outcome [5] | outcome [6]

N#CC(C#N)=Cc1ccc(O)c(O)c1
inactive: Potency [1] | outcome [3] | Potency [4] | outcome [7] | outcome [5] | outcome [6]
